The other results are listed elsewhere or left out. Calls of active or inactive are those of the source. The rule behind the calls is not given here.
Test system: Botulinum neurotoxin type F light chain protease (Clostridium botulinum)
Assay: inhibition of botulinum toxin F LC protease – biochemical, flow cytometry, cherry pick 1, confirmation (AID 602140)
Details: multiplex microsphere protease cleavage assay, at 10 µM, stronger effect = higher value

Row | Structure (SMILES) | inhibition
1 | Cc1c(NC(=O)c2cccnc2)c(=O)n(-c2ccccc2)n1C | 2.7% (inactive)
2 | COc1ccc(N(CC(=O)NCCSCc2cccc(Cl)c2)S(C)(=O)=O)cc1 | -2.3% (inactive)
3 | CN1CCN(c2ccc(NC(=O)c3ccccc3)cc2)CC1 | 1.4% (inactive)
4 | COc1ccccc1-n1c(-c2cc(-c3ccco3)[nH]n2)n[nH]c1=S | 4% (inactive)
5 | CC1CCN(C(=O)c2ccc(S(=O)(=O)Cc3cc(F)ccc3F)c([N+](=O)[O-])c2)CC1 | 1.2% (inactive)
6 | Clc1ccc(-c2ncc3ccccn23)c(Cl)c1 | -4.7% (inactive)
7 | O=C(Nc1nnc(CCc2ccccc2)s1)C1CCCO1 (stereo unspecified) | -7% (inactive)
8 | CN(C(=O)c1ccccn1)c1nnc(-c2ccccn2)s1 | -3.7% (inactive)
9 | Cc1cccc2cc3c(N)c(C(=O)N4CCCc5ccccc54)sc3nc12 | 0.3% (inactive)
10 | Brc1ccc2ncnc(NCc3cccnc3)c2c1 | -1.4% (inactive)
11 | CC(C)Cc1nnc(NC(=O)CCC(=O)Nc2ccc3cn[nH]c3c2)s1 | -1.9% (inactive)
12 | O=C(CN1CCCCCC1)Nc1c(Cl)cc(Cl)cc1Cl | -7.6% (inactive)
13 | COc1cc(C(=O)NCc2ccc3c(c2)cc(C)n3C)cc(OC)c1OC | -4.7% (inactive)
14 | CC(=O)Nc1ccc(Oc2ccc3c(c2)C(=O)NC3=O)cc1 | -3.5% (inactive)
15 | CCOCC(=O)NCc1ccc2c(c1)cc(C)n2C | -12.1% (inactive)
16 | CCN1CCN(C(C(=O)NC2CCCC2)c2cc3c(cc2[N+](=O)[O-])OCO3)CC1 (stereo unspecified) | -4.2% (inactive)
17 | COc1ccc(NS(=O)(=O)c2cc(C(=O)Nc3ccccc3C(=O)O)ccc2C)cc1 | -0.5% (inactive)
18 | CCOc1nnc(C)c2c(C)n(-c3cccc(Cl)c3)nc12 | 18.1% (inactive)
19 | O=S(=O)(NC1CCCCC1N1CCC(O)CC1)c1ccc(Cl)cc1 (stereo unspecified) | 2.2% (inactive)
20 | CCCN1C2CCCC1CC(NC(=O)c1cccc(OC)c1)C2 (stereo unspecified) | 0.9% (inactive)
21 | CCOc1ccc(NC(=O)CC(Cc2ccc(Cl)cc2)C(=O)O)cc1 (stereo unspecified) | -1.5% (inactive)

— PubChem BioAssay AID602140 (NMMLSC, 2011)
